In PMC4081100, “A DNA-binding-site landscape and regulatory network analysis for NAC transcription factors in Arabidopsis thaliana” one finds binding signal data, which are given here for seven sequences.

Common to all, as to experiment: universal protein binding microarray (PBM); transcription factors of Arabidopsis thaliana; high values mean tight binding
The target of one experiment is T1, GST-ANAC092(1-176) (Arabidopsis thaliana, UniProt Q9FKA0 1-176).
T1 sequence: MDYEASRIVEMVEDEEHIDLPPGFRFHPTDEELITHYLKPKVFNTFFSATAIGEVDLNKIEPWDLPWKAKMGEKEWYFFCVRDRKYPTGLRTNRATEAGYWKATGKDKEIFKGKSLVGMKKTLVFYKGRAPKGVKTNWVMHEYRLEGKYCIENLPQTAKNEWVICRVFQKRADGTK
The conditions noted are these: protein: recombinant; tags: GST; chain copies: 2; dsDNA, one strand shown. A digest of the protocol: (§1)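 GST-tagged proteins (NAC-domain, full-length or DNA-binding-domain) were induced in cells, with zinc acetate supplied for zinc-finger proteins, then purified on glutathione–Sepharose 4B. Each was tested in duplicate at 200 to 500 nM final on custom all-10-mer Agilent 4 × 180K arrays rendered double-stranded by primer extension. The binding value is the normalised enrichment score (E-score) across gapped and ungapped 8-mers.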

The next experiment deals with GST-NTL6(1-168) (Arabidopsis thaliana, UniProt Q9SCK6 1-168). The following applies: protein: recombinant; tags: GST; chain copies: 2; dsDNA, one strand shown. A digest of the protocol:
as §1

A further experiment deals with T2, GST-ATAF1 NAC domain (Arabidopsis thaliana, UniProt Q39013 7-158).
T2 sequence: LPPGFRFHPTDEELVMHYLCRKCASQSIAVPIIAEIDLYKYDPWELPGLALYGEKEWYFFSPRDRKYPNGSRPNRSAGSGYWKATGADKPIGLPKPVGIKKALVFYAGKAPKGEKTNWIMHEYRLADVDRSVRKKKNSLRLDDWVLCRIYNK
The following applies: protein: recombinant; tags: GST; chain copies: 2; dsDNA, one strand shown. A digest of the protocol: as §1

Experiment [1] deals with T3, GST-ANAC092(1-285) full length (Arabidopsis thaliana, UniProt Q9FKA0 1-285).
T3 sequence: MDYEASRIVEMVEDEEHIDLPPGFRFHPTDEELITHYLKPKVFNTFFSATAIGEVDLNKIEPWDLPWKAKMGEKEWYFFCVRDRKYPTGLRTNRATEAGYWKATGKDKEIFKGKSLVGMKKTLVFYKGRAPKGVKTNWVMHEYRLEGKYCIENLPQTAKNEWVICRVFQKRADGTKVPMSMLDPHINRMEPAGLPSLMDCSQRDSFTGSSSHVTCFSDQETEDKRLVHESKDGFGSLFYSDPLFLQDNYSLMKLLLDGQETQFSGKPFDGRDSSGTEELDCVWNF
The conditions noted are these: protein: recombinant; tags: GST; chain copies: 2; dsDNA, one strand shown. A digest of the protocol: as §1

The next experiment concerns the target T4, GST-NST2(1-184) (Arabidopsis thaliana, UniProt Q9M274 1-184).
T4 sequence: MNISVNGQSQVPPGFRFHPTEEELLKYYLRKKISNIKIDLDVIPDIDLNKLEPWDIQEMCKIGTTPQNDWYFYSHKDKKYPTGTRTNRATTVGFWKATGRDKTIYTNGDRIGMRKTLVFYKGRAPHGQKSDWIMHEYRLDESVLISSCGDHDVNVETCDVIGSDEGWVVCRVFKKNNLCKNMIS
The conditions noted are these: protein: recombinant; tags: GST; chain copies: 2; dsDNA, one strand shown. In outline: as §1

A further experiment has as its target T5, GST-NTL8 NAC domain (Arabidopsis thaliana, UniProt Q9XIN7 14-156).
T5 sequence: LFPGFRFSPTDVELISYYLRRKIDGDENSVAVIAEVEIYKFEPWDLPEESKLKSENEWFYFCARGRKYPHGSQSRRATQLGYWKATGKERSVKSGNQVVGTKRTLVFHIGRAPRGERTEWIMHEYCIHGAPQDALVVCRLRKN
The conditions noted are these: protein: recombinant; tags: GST; chain copies: 2; dsDNA, one strand shown. In outline:
as §1

In the next experiment the target is T6, GST-SND1(1-203) (Arabidopsis thaliana, UniProt Q9LPI7 1-203).
T6 sequence: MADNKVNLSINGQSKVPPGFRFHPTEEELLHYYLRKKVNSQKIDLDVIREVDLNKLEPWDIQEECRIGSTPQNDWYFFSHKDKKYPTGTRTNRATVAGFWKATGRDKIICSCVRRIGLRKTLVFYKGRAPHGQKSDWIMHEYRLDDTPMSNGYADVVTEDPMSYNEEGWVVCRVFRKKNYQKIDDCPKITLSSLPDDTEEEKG
The conditions noted are these: protein: recombinant; tags: GST; chain copies: 2; dsDNA, one strand shown. A digest of the protocol: as §1

A further experiment has as its target T7, GST-VND3 NAC domain (Arabidopsis thaliana, UniProt Q9FH59 12-162).
T7 sequence: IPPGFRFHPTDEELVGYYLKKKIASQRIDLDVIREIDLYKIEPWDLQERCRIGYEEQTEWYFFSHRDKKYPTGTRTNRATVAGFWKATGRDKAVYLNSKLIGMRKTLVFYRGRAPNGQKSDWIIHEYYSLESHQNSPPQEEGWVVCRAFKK
The conditions noted are these: protein: recombinant; tags: GST; chain copies: 2; dsDNA, one strand shown. In outline: as §1

The target in a further experiment is T8, GST-ANAC019 NAC domain (Arabidopsis thaliana, UniProt Q9C932 14-162).
T8 sequence: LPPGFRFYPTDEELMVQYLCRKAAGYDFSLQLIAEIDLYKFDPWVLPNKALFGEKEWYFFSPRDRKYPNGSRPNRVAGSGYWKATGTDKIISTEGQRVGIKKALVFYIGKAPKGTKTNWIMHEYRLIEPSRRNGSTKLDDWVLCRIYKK
The conditions noted are these: protein: recombinant; tags: GST; chain copies: 2; dsDNA, one strand shown. In outline: as §1

Another experiment deals with T9, GST-ANAC055(1-171) (Arabidopsis thaliana, UniProt Q9LDY8 1-171).
T9 sequence: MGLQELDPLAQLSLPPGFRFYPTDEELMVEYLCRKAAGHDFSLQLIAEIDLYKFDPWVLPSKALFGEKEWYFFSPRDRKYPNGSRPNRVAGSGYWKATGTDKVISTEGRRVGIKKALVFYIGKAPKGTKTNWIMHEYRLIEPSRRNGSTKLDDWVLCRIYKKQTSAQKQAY
The following applies: protein: recombinant; tags: GST; chain copies: 2; dsDNA, one strand shown. In outline: as §1

The target in the next experiment is T10, GST-NAP(1-166) (Arabidopsis thaliana, UniProt O49255 1-166).
T10 sequence: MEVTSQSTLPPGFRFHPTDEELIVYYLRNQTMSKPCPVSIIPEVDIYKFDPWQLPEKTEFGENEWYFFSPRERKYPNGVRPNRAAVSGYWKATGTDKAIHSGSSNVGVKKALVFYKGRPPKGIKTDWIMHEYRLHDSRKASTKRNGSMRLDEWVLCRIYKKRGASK
The conditions noted are these: protein: recombinant; tags: GST; chain copies: 2; dsDNA, one strand shown. In outline: as §1

The next experiment addresses GST-WRKY1(266-371) (Arabidopsis thaliana, UniProt Q9SI37 266-371). The following applies: protein: recombinant; tags: GST; dsDNA, one strand shown. A digest of the protocol: as §1
Another experiment concerns the target T11, GST-VND7 NAC domain (Arabidopsis thaliana, UniProt Q9C8W9 9-158).
T11 sequence: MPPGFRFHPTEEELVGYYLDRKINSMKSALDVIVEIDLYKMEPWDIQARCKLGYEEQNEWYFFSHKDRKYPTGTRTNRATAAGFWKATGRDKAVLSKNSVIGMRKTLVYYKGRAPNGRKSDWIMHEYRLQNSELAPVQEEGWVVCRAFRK
The conditions noted are these: protein: recombinant; tags: GST; chain copies: 2; dsDNA, one strand shown. In outline:
as §1

Sequence of GST-WRKY1(266-371) (Q9SI37 266-371): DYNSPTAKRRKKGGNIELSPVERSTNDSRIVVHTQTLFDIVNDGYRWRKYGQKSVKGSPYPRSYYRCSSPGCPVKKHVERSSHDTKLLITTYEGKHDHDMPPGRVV
Sequence of GST-NTL6(1-168) (Q9SCK6 1-168): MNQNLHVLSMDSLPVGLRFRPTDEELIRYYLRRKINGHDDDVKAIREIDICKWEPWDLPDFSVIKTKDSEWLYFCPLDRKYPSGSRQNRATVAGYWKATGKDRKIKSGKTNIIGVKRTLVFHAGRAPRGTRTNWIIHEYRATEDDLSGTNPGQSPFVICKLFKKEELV

As to AAGGAATC, the binding signal in the experiment with GST-ANAC092(1-176) amounted to 0.172 E-score; with GST-NTL6(1-168), 0.42 E-score; with GST-ATAF1 NAC domain, 0.0816 E-score; in experiment [1], 0.251 E-score; in the experiment with GST-NST2(1-184), 0.0867 E-score; with GST-NTL8 NAC domain, 0.328 E-score. In addition, the binding signal with GST-SND1(1-203) was 0.292 E-score; with GST-VND3 NAC domain, 0.0823 E-score.
On to GGCGTGTA, for which the binding signal in the experiment with GST-ANAC092(1-176) is 0.4 E-score; with GST-ANAC019 NAC domain, 0.198 E-score; in the experiment with GST-ANAC055(1-171), 0.109 E-score; in the experiment with GST-ATAF1 NAC domain, 0.163 E-score; in experiment [1], 0.439 E-score; with GST-NAP(1-166), 0.13 E-score. The binding signal is 0.14 E-score with GST-NST2(1-184), 0.142 E-score with GST-SND1(1-203) and 0.118 E-score with GST-VND3 NAC domain.
Consider GTTTCCTA, for which the binding signal with GST-ANAC092(1-176) was determined as 0.118 E-score; with GST-NTL6(1-168), 0.0734 E-score; with GST-ANAC019 NAC domain it was 0.158 E-score; in the experiment with GST-ANAC055(1-171), 0.133 E-score; in the experiment with GST-ATAF1 NAC domain it was 0.212 E-score; in experiment [1] it was 0.179 E-score. Also, the binding signal in the experiment with GST-NAP(1-166) worked out at 0.118 E-score; in the experiment with GST-NST2(1-184) it was 0.169 E-score; with GST-NTL8 NAC domain, 0.404 E-score; with GST-SND1(1-203), 0.106 E-score; with GST-VND3 NAC domain, 0.179 E-score.
For the sequence CCAAGCAA, the binding signal with GST-ANAC092(1-176) was 0.31 E-score; in the experiment with GST-NTL6(1-168), 0.309 E-score; with GST-ANAC019 NAC domain, 0.147 E-score; in the experiment with GST-ANAC055(1-171) it was 0.0877 E-score; with GST-ATAF1 NAC domain it was 0.0528 E-score; in experiment [1] it was 0.356 E-score. The binding signal turned out to be 0.295 E-score in the experiment with GST-NST2(1-184), 0.0676 E-score in the experiment with GST-NTL8 NAC domain, 0.405 E-score with GST-SND1(1-203) and 0.119 E-score in the experiment with GST-VND3 NAC domain.
For GTAGTCAA, the binding signal with GST-NTL6(1-168) turned out to be 0.0675 E-score; with GST-ANAC055(1-171), 0.168 E-score; with GST-ATAF1 NAC domain, 0.191 E-score; with GST-NAP(1-166), 0.0663 E-score; in the experiment with GST-NST2(1-184) it was 0.112 E-score; in the experiment with GST-SND1(1-203), 0.0829 E-score. In addition, the binding signal amounted to 0.134 E-score in the experiment with GST-VND3 NAC domain and 0.478 E-score with GST-WRKY1(266-371).
With AAGGAATG, the binding signal is 0.153 E-score in the experiment with GST-ANAC092(1-176); 0.422 E-score in the experiment with GST-NTL6(1-168); 0.0613 E-score in the experiment with GST-ANAC019 NAC domain; 0.0506 E-score with GST-ANAC055(1-171); 0.07 E-score with GST-ATAF1 NAC domain; 0.115 E-score in experiment [1]. In addition, the binding signal with GST-NST2(1-184) stood at 0.196 E-score; in the experiment with GST-NTL8 NAC domain, 0.293 E-score; with GST-SND1(1-203), 0.227 E-score; with GST-VND7 NAC domain, 0.0905 E-score; with GST-WRKY1(266-371) it was 0.0844 E-score.
Regarding GTCAAAAC, the binding signal in the experiment with GST-ATAF1 NAC domain was found to be 0.178 E-score; in experiment [1] it was 0.11 E-score; in the experiment with GST-NAP(1-166) it was 0.111 E-score; in the experiment with GST-NTL8 NAC domain, 0.0569 E-score; in the experiment with GST-SND1(1-203), 0.148 E-score; with GST-VND3 NAC domain, 0.176 E-score. The binding signal with GST-WRKY1(266-371) came to 0.447 E-score.
